Experimental data from PubChem BioAssay (Tox21).
Records with an inconclusive call do not appear. A number with no mark means an inactive call. The source made the active and inactive calls. Calls come from the whole dose curve; as a rule, active = well fitted inhibition curve with a large enough effect in the repeat runs; inconclusive = weak or mixed curves; inactive = no such curve, though single readings can be large or run the other way.

Biological target: Cytochrome P450 1A2 (Homo sapiens) (UniProt P05177)
Sequence (P05177 whole entry, looked up): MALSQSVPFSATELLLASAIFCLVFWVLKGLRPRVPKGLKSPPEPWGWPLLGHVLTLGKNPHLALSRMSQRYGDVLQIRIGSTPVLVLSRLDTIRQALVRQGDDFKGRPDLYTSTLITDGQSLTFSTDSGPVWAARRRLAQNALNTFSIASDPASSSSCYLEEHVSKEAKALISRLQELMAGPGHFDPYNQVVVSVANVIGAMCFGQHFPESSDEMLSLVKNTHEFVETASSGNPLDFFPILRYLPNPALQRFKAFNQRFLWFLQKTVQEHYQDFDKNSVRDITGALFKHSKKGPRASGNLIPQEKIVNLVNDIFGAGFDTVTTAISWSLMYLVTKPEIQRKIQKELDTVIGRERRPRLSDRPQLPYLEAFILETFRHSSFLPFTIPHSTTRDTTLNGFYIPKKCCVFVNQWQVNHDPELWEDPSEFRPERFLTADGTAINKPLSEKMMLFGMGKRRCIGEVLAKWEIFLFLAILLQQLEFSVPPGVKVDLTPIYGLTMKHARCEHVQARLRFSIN
Experiment: Cytochrome P450 Family 1 Subfamily A Member 2 (CYP1A2) small molecule antagonists: luciferase reporter qHTS assay (AID 1671199); note: nearly all actives have a fitted effect of over 50% in size
Settings: P450-Glo CYP1A2 enzyme, luciferin luminescence, 1 h; series mostly up to 53 µM; activity change, negative = inhibition: at the top concentration
Text: National Center for Advancing Translational Sciences [NCATS]
U.S. Environmental Protection Agency [EPA]
National Institutes of Environmental Health Sciences [NIEHS]
National Toxicology Program [NTP]
U.S. Food and Drug Administration [FDA]
Cytochrome P450 (CYP) enzymes are membrane-bound hemeproteins that play a key role in metabolism of drugs and xenobiotics. Evaluation of the effect of chemicals on CYP isozymes is useful to minimize the adverse drug reactions and toxicities in drug development process. Tox21 chemicals were tested for their effect on CYP enzyme activities by using P450-Glo (TM) screening systems (Promega Corporation, Madison, WI). These systems provide a luminescent method containing proluciferin substrates and are converted to luciferin products by CYP isozymes. The luciferin products formed are detected with a luciferin detection reagent, and the amount of light produced is proportional to CYP activity. P450-Glo (TM) CYP1A2 screening system (Catalog. No. V9770) was used to detect the compounds that interfere in CYP1A2 activity. The positive control compound used for CYP1A2 assay is furafylline (Sigma-Aldrich, St. Louis, MO).
Tox21 Assay Protocol Summary:
Two ul of enzyme-substrate mix was dispensed into medium binding white/solid 1536-well plates (Greiner Bio-One North America Inc., Monroe, NC) using a BioRaptr Flying Reagent Dispenser (FRD, Beckman Coulter, Brea, CA). Compounds dissolved in DMSO and positive control (furafyllline) were transferred to the assay plates at 23 nl using a Pintool station (Wako, San Diego, CA). The assay plates were incubated at room temperature for 10 min. Then 2 ul of NADPH regeneration solution was added to each well of the assay plates using an FRD and incubated at room temperature for 1 h. The reaction was stopped by adding 4 ul of detection reagent using an FRD and after 20 min incubation at room temperature the luminescence signal was measured using a ViewLux plate reader (Perkin Elmer, Shelton, CT). Data were expressed as relative luminescence units.
% is set by controls: 0 for no effect and ±100 for the full control effect; potency is the fitted concentration of half-maximal effect.

SMILES	activity change, negative = inhibition	Potency
COCC(O)CO (stereo not given)	-8.13% [at 115 µM]	
CCCCCC=CCC=CCCCCCCCC(=O)OCC		27.5 µM (active)
CCOC(=O)/C=C/C(=O)O	-31.7% [at 115 µM]	
O=C(O)c1ccc(CO)o1		64.4 µM (active)
CCOC(=N)CC(=O)OCC		39.9 µM (active)
O=c1[nH]c2ccc(S(=O)CCN3CCC(Cc4ccc(F)cc4)CC3)cc2o1 (stereo not given)	-21% [at 115 µM]	
O=C(CCCCCCC(=O)Nc1ccccc1)NO		12.9 µM (active)
CCCCC(=O)O[C@]1(C(=O)CO)[C@@H](C)C[C@H]2[C@@H]3CCC4=CC(=O)C=C[C@]4(C)[C@@]3(F)[C@@H](O)C[C@@]21C	-19.9% [at 115 µM]	
Cc1cc2nc3ccc(=[N+](C)C)cc-3sc2cc1N		2.75 µM (active)
CCOc1cc(N)c(Cl)cc1C(=O)NCC1CN(Cc2ccc(F)cc2)CCO1 (stereo not given)		1.55 µM (active)
CCC(=O)OC/C=C/c1ccccc1		63.3 µM (active)
CC(CCO)CCc1ccccc1 (stereo not given)		22.4 µM (active)
O=C(CCCN1CCN(c2ccc(F)cc2)CC1)NC1c2ccccc2CSc2ccccc21 (stereo not given)	0.532%	
CC(C)CCCCCOC(=O)CCCCC(=O)OCCCCCC(C)C	-23.1% [at 115 µM]	
Nc1c(I)cc(I)c(C(=O)N(CCC(=O)O)c2ccccc2)c1I	-0.245%	
Oc1cc(O)c(Cl)cc1Cl		18.3 µM (active)
CCCCN(CCCC)C(=S)SSC(=S)N(CCCC)CCCC		35.2 µM (active)
NC(=O)Cn1c(=O)cc(CCN2CCN(c3nccc4sccc34)CC2)c2ccc(F)cc21	-19.5% [at 115 µM]	
COCc1c(C(C)C)nc(C(C)C)c(/C=C/[C@@H](O)C[C@@H](O)CC(=O)O)c1-c1ccc(F)cc1		30.9 µM (active)
Nc1nccs1	-15.9% [at 115 µM]	

SMILES	activity change, negative = inhibition	Potency
CC[C@H](NC(=O)c1cc(F)ccc1NS(=O)(=O)c1cccc2cccnc12)c1ccccc1	-9.88% [at 115 µM]	
C[N+](C)(C)CCOC(N)=O	13.5%	
CC(C)C(=O)O	-15% [at 115 µM]	
CCCC(=O)O[C@]1(C(=O)COC(=O)CC)CC[C@H]2[C@@H]3CCC4=CC(=O)CC[C@]4(C)[C@H]3[C@@H](O)C[C@@]21C	12.4% [at 23.6 µM]	
CCCCC/C(=C\c1ccccc1)CO		3.94 µM (active)
Nc1ccc(C(=O)OCCCOC(=O)c2ccc(N)cc2)cc1		7.1 µM (active)
CCCCCCCCCCCCCCC[C@H](O)[C@@H](N)CO	15.1%	
CCCC1C(CC)=CC(CC)=CN1c1ccccc1 (stereo not given)		11.2 µM (active)
CCn1nc(C)c2c1C(=O)NCC(c1ccc(O)cc1)=N2		63.3 µM (active)
C[C@@H]1C[C@H]2[C@@H]3CCC4=CC(=O)C=C[C@]4(C)[C@@]3(F)[C@@H](O)C[C@]2(C)[C@H]1C(=O)CO	9.36%	
CC(C)(O)c1ccccc1CC[C@@H](SCC1(CC(=O)O)CC1)c1cccc(/C=C/c2ccc3ccc(Cl)cc3n2)c1	-12.1%	
Cc1oc(C)c(C(=O)Nc2ccccc2)c1C		15.9 µM (active)
CN(C(=O)C(Cl)Cl)c1ccc(OC(=O)c2ccco2)cc1	-0.709%	
CCC(C)(O)CCC=C(C)C (stereo not given)	-26.5% [at 115 µM]	
CSc1ccc(Oc2ccc(S(N)(=O)=O)cc2CN(C)C)cc1C		63.3 µM (active)
CCc1c2c(nc3ccc(OC(=O)N4CCC(N5CCCCC5)CC4)cc13)-c1cc3c(c(=O)n1C2)COC(=O)[C@]3(O)CC	11.5%	
Nc1ccc(S(=O)(=O)O)cc1	-12.3% [at 115 µM]	
CC(N)CN (stereo not given)	-26.4% [at 115 µM]	
CCCCCCCCCCCC[N+](C)(C)CC(=O)[O-]		35.6 µM (active)
CN(C)C(=O)Nc1ccc(Oc2ccc(Cl)cc2)cc1		12.6 µM (active)
